Results reported in PubChem BioAssay AID2716 (Broad Institute, 2010).
Hit rate of the full screen: of about 320,000 compounds, about 3,300 (1%) were called active. This is one part of a sample in which actives are shown more often than they occur.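 Rule for the calls: active = every valid replicate shows activation above 250% relative to neutral control wells; inactive = the rest, any valid replicate at or below 250%.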

Assay: yeast Mot1-301 growth rescue at high temperature, primary screen, SUMOylation pathway inhibitor project, S. cerevisiae, ATP luminescence, 38.5C (AID 2716);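 note: OY570 slx delta 5 strain wells were the positive control but not used for scaling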
Details: S. cerevisiae Mot1-301 growth rescue, at 18.8 µM, active compounds read high, percent above DMSO median, 100 means doubled

Growth rescue, active:
O=C(OC1CCOC1=O)c1cccc(S(=O)(=O)Nc2ccc(F)cc2)c1 (centres undefined) 535%
Cc1cccc(C)c1NC(=O)C(Cl)C(=O)c1ccccc1 (centres undefined) 474%
CCN1CCCC1CNC(=O)Cn1cnc2ccc(S(=O)(=O)N3CCC(C)CC3)cc2c1=O (centres undefined) 572%
CCCCCCCCc1c(O)nc(-n2[nH]c(C)c(CCO)c2=O)[nH]c1=O 605%
COc1ccc(S(=O)(=O)N2CCOC2CNC(=O)C(=O)NCc2ccncc2)cc1C (centres undefined) 392%
CCCCC1=CC2=CC(=O)C(C)(OC(=O)CC)C(=O)C2=CN1CCCOC(C)C (centres undefined) 499%
CC(C)n1c(O)c(N=Nc2ccccn2)c2ccccc21 421%
C/[N+]([O-])=C\c1ccc([N+](=O)[O-])o1 330%
COc1ccccc1N1CCN(C(=O)C(=O)N/N=C/c2ccccc2F)CC1 490%
CC(NC(=O)c1ccc(Cl)cc1)C(=O)N1CCCCC1 (centres undefined) 434%
CC(C)CCNC(=O)Cn1c(=O)oc2cc(S(=O)(=O)N3CC(C)CC(C)C3)ccc21 (centres undefined) 608%

Growth rescue, inactive:
Nc1nonc1-n1nnc(C(=O)N/N=C/c2cc(Br)ccc2O)c1CSC1=NCCS1 -10.1%
CCc1ccc(S(=O)(=O)N/N=C\c2ccc([N+](=O)[O-])o2)cc1 -9.87%
COCCCN1C(=O)c2ccc(C(=O)OCC(=O)NCc3ccccc3OC)cc2C1=O -4.61%
COc1ccccc1CNS(=O)(=O)c1cc2c3c(c1)CCC(=O)N3CCC2 -12.2%
COc1ccccc1NS(=O)(=O)c1ccc(C)c(C(=O)NNC(=O)c2csc(N3CCOCC3)n2)c1 6.56%
COc1ccc(Cl)cc1NC(=O)Cn1nc(-c2ccc(C)cc2)n(C)c1=S 283%
O=C(Nc1ccc(-n2ccnc2P(=O)(O)c2ccccc2)cc1)c1ccccc1Br 46.7%
Cc1ccc(NC(=O)Nc2cccnc2)cc1 -4.18%
COc1cccc(C(CC(=O)NCCN2CCOCC2)NS(=O)(=O)c2ccc(C)cc2)c1OC (centres undefined) -1.44%
Cc1ccc(C)c(S(=O)(=O)N2CCN(c3ncnc4sccc34)CC2)c1 -2.33%
CCN(CC)CCCNC(=O)c1cc2c(=O)[nH]c3ccc(C)cc3c2s1 6.48%
CCN(C(=O)COC(=O)Cc1c(F)cccc1Cl)c1c(N)n(Cc2ccccc2)c(=O)[nH]c1=O -1.24%
CC(C)(C)c1cc(C(=O)NN)n(Cc2ccc(Cl)cc2Cl)n1 207%
Cc1ccc(-c2cn3cc([N+](=O)[O-])ccc3n2)cc1 25%
CCc1nn(-c2cc(Oc3cccc4ccccc34)nc(-c3ccccc3)n2)c(N)c1C#N 20.3%
Cn1c(=O)n(C)c2cc(C(=O)Nc3ccc(Br)cc3)ccc21 15%
O=C(CNS(=O)(=O)c1ccc2c(c1)OCCCO2)N1CCN(c2ccc(F)cc2)CC1 10.2%
O=C(c1c(F)cccc1F)N1CCN(S(=O)(=O)c2ccc3c(c2)OCCO3)CC1 3.47%
Cc1cc(OC(C)C(=O)Nc2ccc(S(=O)(=O)Nc3onc(C)c3C)cc2)cc(C)c1Cl (centres undefined) -7.5%
CCOC(=O)CCc1c(C)c(C#N)c2[nH]c3ccccc3n2c1=O -0.685%
COCCn1c(C)cc(C(=O)CSc2nnc(C3CC3)n2C2CC2)c1C 9.96%
O=C1C=CN2CCCC2CC1 (centres undefined) 51.5%
Cc1csc2nc(O)c(C(=O)NCCN3CCOCC3)c(=O)n12 25.8%
Cc1cc(C)n(C(=O)c2ccc(S(=O)(=O)N3CCCC3)cc2)n1 1400%
COc1cc(/C=N/O)cc(Br)c1OCc1cccc(Cl)c1 -7.89%
CCCC1(C(=O)OCC)NC(c2ccc(N(C)C)cc2)C2C(=O)N(c3ccc4c(c3)OCCO4)C(=O)C21 (centres undefined) -0.477%
COCCCNC(=O)C1CCC(CNS(=O)(=O)c2ccc(OC)cc2)CC1 (centres undefined) -13.1%
COc1ccc(N(CCC(=O)NCCc2ccccc2)S(=O)(=O)c2ccc(C)cc2C)cc1 -11.2%
CCOC(=O)c1ccccc1N1C(=O)C2Sc3[nH]c(=O)sc3C(/C=C/c3ccccc3)C2C1=O (centres undefined) 0.0979%
CCOc1c(OC)cccc1C(=O)NCC1(c2ccccc2)CCCC1 1.09%
O=C(CNS(=O)(=O)c1ccccc1)NCC(=O)OCc1ccccc1F -4.19%
Cc1ccc(S(=O)(=O)CC(=O)Nc2c(C)n(C)n(-c3ccccc3)c2=O)cc1 -28%
O=C(Nc1ccccc1F)c1ccc2c(c1)OCO2 3.63%
Cc1ccsc1C1C(C#N)=C(N)OC2=C1C(=O)CC(C)C2 (centres undefined) -1.54%
CC1CCCCN1C(=O)Cn1c(=O)oc2cc(S(=O)(=O)N3CCCCC3)ccc21 (centres undefined) 12%
Cc1cccc(NC(=O)c2ccc3c(=O)n(CC4CCCO4)c(=S)[nH]c3c2)c1 (centres undefined) -20.5%
O=c1ccn(Cc2ccccc2Cl)cc1 1.62%
COc1ccnc2c1c(=O)n(Cc1cccc(F)c1)c(=O)n2C 95.4%
CCC(CO)Oc1cc(NCc2ccccc2)c2ncn(C3CCCC3)c2c1 (centres undefined) 9.9%
Cc1ccc(S(=O)(=O)N(C)c2nc3ccccc3n3c(C(C)C)nnc23)cc1 138%
CCOC(=O)c1c(C)nn(-c2ncccc2NC(=O)CCC(=O)O)c1C -17.7%
Cc1ccccc1NC(=O)C(C)OC(=O)CCC(=O)N(CC(C)C)c1c(N)n(CC(C)C)c(=O)[nH]c1=O (centres undefined) -16.2%
CC(CNc1ccc([N+](=O)[O-])c2cccnc12)Nc1c([N+](=O)[O-])cc(C(F)(F)F)cc1[N+](=O)[O-] (centres undefined) 469%
CC(C)CC(=O)Nc1nnc(S(=O)(=O)N(C)c2ccc(Cl)cc2)s1 -15.6%
Cc1ccc2nc(-c3ccc(Br)cc3)cn2c1 -0.961%
Oc1oc(-c2ccccc2Br)nc1/C=N/c1ccccn1 15.4%
COC(=O)c1ccc2c(C(C)(C)O)c(C(C)(C)O)[nH]c2c1 6.47%
Cc1ccc(F)c(NC(=O)CCc2ccccc2)c1 -0.553%
